EPAC2 antagonist = qHTS for Antagonist of cAMP-regulated guanine nucleotide exchange factor 2 (EPAC2): primary screen | Rap guanine nucleotide exchange factor 4 (Homo sapiens), Q8WZA2 | EPAC2 GEF exchange of Rap1B-BODIPY-GDP, fluorescence | Potency, µM (doses to about 114 µM), without a hit: at the top dose activity, negative = inhibition, most hits filed as inhibitors | hit rate 0.18% among 360,000 | AID 720708, 2013; further: on the % scale 0 is the no-effect control and ±100 the full control effect; nearly all actives have a fitted effect of over 45% in size
EPAC2 agonist = qHTS for Agonist of cAMP-regulated guanine nucleotide exchange factor 4 (EPAC2): primary screen | AID 720711, 2013 | Potency, µM (series often up to 154 µM), for inactives: at the top dose activation, most hits filed as activators | hit rate 0.079% among 360,000 | EPAC2 activation, biochemical qHTS; response scale: 100% = 6.5 mM cAMP response; further: nearly all actives have a fitted effect of over 50% in size
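In this primary screen, activation is scored as increased exchange of BODIPY-GDP from Rap1B by 100 nM EPAC2, with 50 uM GDP as competitor. Signal is normalized to the 6.5 mM cAMP agonist control.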
EPAC1 antag = qHTS for Antagonist of cAMP-regulated guanine nucleotide exchange factor 3 (EPAC1): primary screen. EPAC1 GEF assay, Rap1b-BODIPY-GDP exchange fluorescence. Rap guanine nucleotide exchange factor 3 (Homo sapiens), O95398. AID 720709, 2013. hit rate 0.14% among 360,000. Potency, µM (series often up to 115 µM), for the others: at the highest dose activity change, negative = inhibition, usual class: inhibitors;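 further: plate controls were vehicle for no effect and positive control for full effect; nearly all actives have a fitted effect of over 50% in size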
EPAC1 ag = qHTS for Agonist of cAMP-regulated guanine nucleotide exchange factor 3 (EPAC1): primary screen | Rap guanine nucleotide exchange factor 3 (Homo sapiens), O95398 | EPAC1 agonist qHTS, biochemical assay; response scale: 100% = response to 6.5 mM cAMP | Potency, µM (highest dose often 154 µM), inactives show at the top dose activation, actives largely listed as activators | hit rate 0.073% among 360,000 | AID 720707, 2013; further: nearly all actives have a fitted effect of over 60% in size
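Normalized to 6.5 mM cAMP, activity reflects EPAC1-catalysed release of BODIPY-GDP from Rap1B, followed kinetically over 30 min at 480 nm excitation, 540 nm emission. Reaction contained 100 nM EPAC1, 250 nM Rap1B-BODIPY-GDP, 50 uM GDP.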
USP1-UAF1 inh = Inhibitors of USP1/UAF1: Primary Screen; Ubiquitin carboxyl-terminal hydrolase 1 (Homo sapiens), O94782; recombinant USP1/UAF1, Ub-Rhodamine cleavage fluorescence; Potency, µM (series often up to 57.1 µM), inactives show top-dose activity change, negative = inhibition, most hits filed as inhibitors; hit rate 0.23% among 390,000; further: on the % scale 0 is the no-effect control and ±100 the full control effect; nearly all actives have a fitted effect of over 60% in size
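1 nM enzyme complex + cpd, 15 min RT; start with Ub-Rho 150nM final; kinetic fluorescence ex 480/em 540, 6 reads q60 s. Buffer 50mM HEPES pH 7.8, 0.5mM EDTA, 0.1 mg/ml BSA, 1mM TCEP, 0.01% Tween-20.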
ALOX12 inh = Primary qHTS assay for inhibitors of human arachidonate 12S-lipoxygenase (ALOX12): Round 2; Polyunsaturated fatty acid lipoxygenase ALOX12 (Homo sapiens), P18054; purified 12hLO, xylenol orange hydroperoxide absorbance; Potency, µM (series often up to 108 µM), without a hit: at the top dose activity change, negative = inhibition, usual class: inhibitors; hit rate 1.1% among 580,000; AID 1671190, 2021; further: on the % scale 0 is the no-effect control and ±100 the full control effect
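Hydroperoxide product was detected by ferrous iron/xylenol orange as the 573 to 405 nm absorbance ratio. Arachidonic acid at 40 uM (final) was turned over for 30 min at room temperature by 150 nM human 12hLO, pH 7.0 Hepes buffer, after 15 min compound preincubation.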
* hit, by the source's call; u = inconclusive; x = no result shown; ! = not confirmed by another sample; [ ] = dose if it differs, or a comment. The list is not random: actives were taken first. Their share in the collection is about 1.3%. The call rests on the fitted dose curve; in most records, active means well fitted curve in the direction sought with a large enough effect; inconclusive means small, poorly fitted or top-dose-only effect, or another doubt; inactive means no such curve, though single readings can be large; an effect the other way counts as inactive or inconclusive. Potency means the concentration at half of the fitted maximal effect.

SMILES	EPAC2 antagonist	EPAC2 agonist	EPAC1 antag	EPAC1 ag	USP1-UAF1 inh	ALOX12 inh
O=C(Nc1ccc2nc(N3CCOCC3)sc2c1)c1n[nH]c(=O)c2ccccc12	x	x	x	x	x	7%
O=C(CSc1nc2ccccc2o1)c1ccc2ccccc2c1	x	x	x	x	x	-10%
CCN(CC)c1ccc(/C=N/N2C(=O)c3ccccc3C2=O)cc1	-1%	5%	-3%	-4%	-9%	4%
Cc1ccc(NC(=O)COC(=O)c2cc(=O)[nH]c3ccccc23)cc1	x	x	x	x	x	-7%
CN(C)CCCNC(N)=O	x	x	x	x	x	-28%
CC(C)(C)OC(=O)NC1CCN(C(=O)CCCc2cccs2)CC1	x	x	x	x	x	-1%
Cc1cc(SCC(=O)c2ccc(O)c(O)c2)n2nc(C)c(-c3ccccc3)c2n1	-5%	13%	u	-2%	u	40µM*
COc1ccc(Br)cc1/C=C(/C#N)C(=O)C(C)C	x	x	x	x	x	-27%
CCc1ccc(/C=C/C(=O)c2cc(Br)ccc(=O)c2O)cc1	-15%	0%[15.6 µM]	-25%	6%	u	u
Cc1ccc(N2C(=O)C3C(C2=O)C(C(=O)c2ccc(Cl)cc2)N2CCCC32)cc1 (centres undefined)	8%	0%	-1%	-2%	-9%	-17%
C=CCNC(=S)NC(=O)c1ccc(C)c(Br)c1	-7%	7%	-24%	6%	-16%	35µM*
Cc1cc(N(C)C)nc(N2CCN(C(=O)Nc3ccccc3)CC2)n1	x	x	x	x	x	2%
Cc1cc(NS(=O)(=O)c2ccc(Nc3nc(-c4sc(N)nc4C)cs3)cc2)no1	32µM*	-4%	u	5%	-24%	x
Cc1cc2nc(/C(C#N)=C/c3cccc(C(F)(F)F)c3)[nH]c2cc1C	x	x	x	x	x	-13%
COC(=O)N/N=C1\CCCc2ccccc21	6%	5%	-2%	-1%	-17%	-19%
CC(=O)Oc1ccc(N2C(=O)C3C(C2=O)C(C(=O)c2ccc(Cl)cc2)N2CCCC32)cc1 (centres undefined)	5%	28%	-6%	7%	22µM*	u
CCc1cccc(CC)c1NC(=O)COC(=O)c1ccc2ccccc2n1	x	x	x	x	x	6.3µM*
COC(=O)c1cc(-c2ccc(OC)c(OC)c2)nc2ccc(C)cc12	x	x	x	x	x	-19%
Cc1ccc(S(=O)(=O)Nc2ccc(S(=O)(=O)Nc3ccccc3)cc2[N+](=O)[O-])cc1	x	x	x	x	x	25µM*
CC(C)n1c(SCC(=O)NCc2ccccc2)nnc1-c1ccc2c(c1)OCCCO2	x	x	x	x	x	-20%
Cc1ccc2c(ccn2CCC(=O)Nc2nnc(CC(C)C)s2)c1	x	x	x	x	x	-3%
O=c1c(O)c(-c2cc(O)c(O)c(O)c2)oc2cc(O)cc(O)c12	8.9µM*	8%	16µM*	-26%	-20%	u
COc1cccc(NC(=O)c2sc3nc(C)c(C(=O)Nc4ccc(C)cc4C)c(-c4ccco4)c3c2N)c1	x	x	x	x	35µM*	-8%
Cc1ccc(-n2nnnc2C(=Cc2ccc(N(C)C)cc2)c2nnnn2-c2ccc(C)cc2)cc1	3%	12%	15%	6%	22µM*	18%
O=C(NC(=O)c1ccccc1)C1=C(N2CCCC2)COC1=O	0%	4%	0%	2%	15%	12%
SMILES	EPAC2 antagonist	EPAC2 agonist	EPAC1 antag	EPAC1 ag	USP1-UAF1 inh	ALOX12 inh
CC1=Nc2ccccc2/C1=C\c1nc(-c2ccc(C(F)(F)F)cc2)oc1O	3%	-46%	32%	-55%	13µM*	u
Cc1[nH]n2c(=O)cc(-c3ccc(Cl)cc3)nc2c1-c1ccc(F)cc1	x	x	x	x	x	22µM*
S=C(NN=C(c1ccccc1)c1ccccn1)N(Cc1ccccn1)Cc1ccccn1	8%	-6%	-10%	-4%	-15%	45µM*
Cc1cccc(-n2c(-c3ccccc3)c[nH]c2=S)c1C	7%	2%	u	-5%	-22%	u
Cc1ccnc(NC(=O)Cc2ccc(Cl)cc2Cl)c1	x	x	x	x	x	-15%
Cc1ccc(S(=O)(=O)Nc2ccc(Br)cc2C(NCC(=O)O)c2ccccc2)cc1 (centres undefined)	-16%	-20%	u	-20%	-8%	4%
CC(C)(C)S(=O)N1Cc2cc(C(=O)N3CCOCC3)nc(-c3cccc(Br)c3)c2[C@@H]1CCO (some centres undefined)	19%	0%	6%	-18%	x	5µM*
COc1cccc(OC)c1OCCCN1CCC(Cc2ccccc2)CC1	0%	3%	-7%	8%	-11%	11µM*
N#C/C(C(=O)CCl)=C(/c1ccc(F)cc1)N1CCOCC1	x	x	x	x	x	22µM*
COCCNC(=O)CSc1cc(C)c2ccccc2n1	x	x	x	x	x	20%
CC(=O)N1C(=O)/C(=C2\SC(=S)N(NS(=O)(=O)c3ccc(C)cc3)C2=O)c2ccccc21	-13%	-3%	4%	6%	u	45µM*
Cc1ccccc1CN1C(=O)CS/C1=N/N=C/c1ccco1	-18%	24%	-12%	12%	-8%	40µM*
CC(c1ccc(F)c(F)c1)N(C)C(=O)c1cc2ccccc2[nH]1 (centres undefined)	x	x	x	x	x	-10%
COCCCNC(=O)CSc1ccc(C)cc1	x	x	x	x	x	10%
CC(C)(C)c1ccc(C(=O)NC(=S)NCC2CCCO2)cc1 (centres undefined)	1%	3%	11%	15%	-20%	7.9µM*
COc1cc(/C=C(/C#N)C(=O)Nc2cccc3ncccc23)cc(OC)c1OC	x	x	x	x	x	16µM*
CCc1ccccc1NC(=S)/N=C(\N)Nc1nc(C)c2cc(C)ccc2n1	u	18%	-6%	15%	-10%	35µM*
CC(=O)Nc1sc2c(c1C(=O)N1CCOCC1)CCCCC2	-11%	7%	-5%	2%	6%	0%
CN1c2ccccc2C(C)(C)C12C=Cc1cc(O)ccc1O2 (centres undefined)	-20%	16%	-12%	u	-25%	u
Cc1ccnc(NC(=O)c2cc(-c3ccc(C)o3)nc3ccccc23)c1	x	x	x	x	x	10µM*
COc1cccc(N2C(=O)NC(=NC3CCCC3)C23CCCN(CC2CCCCC2)C3)c1 (centres undefined)	x	x	x	x	x	79µM*
CC(C)NC(=O)Cn1ccc2ccc(Cl)cc21	x	x	x	x	x	-10%
CC(NC(=O)C1CCCC(C(F)(F)F)C1)c1cccc(C(F)(F)F)c1 (centres undefined)	x	x	x	x	x	4%
